High-throughput results (PubChem BioAssay)
A selection: hits, their analogues and other compounds. The true share with any hit is near 2.1%.
U2OS ROS induce: ROS inducers in U2OS cancer cells, primary screen, cell-based, H2DCF-DA fluorescence. U2OS ROS induction. ROS induction (% of piperlongumine), % at 10 µM. AID 624156, 2012. 2% of 46,000 active; in the data active means ROS induction above about 79%, passing the limit was not always enough; inconclusive means no clear call, values can overlap the other calls;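 further: 0% = DMSO vehicle median and 100% = reference compound median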
YB-1 expr inh: inhibitors of YB-1 gene expression, primary screen, cell-based, fluorescence | U2OS, qRT-PCR YB-1 vs CDIP delta delta Cp, 16 h; active compounds read high; zero = DMSO, each unit about twofold | delta delta Cp (YB-1 minus CDIP) (test concentration not listed) | 0.37% of 30,000 active | AID 434959, 2010;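 active means delta delta Cp rounded down to an integer at or above 3, about 3 SD of DMSO wells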;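 further: higher means less YB-1 transcript or more CDIP transcript relative to DMSO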
Numbers without * were called inactive; ? = inconclusive; . = no result given.

SMILES	U2OS ROS induce	YB-1 expr inh
CCCC(=O)NCc1cn2ccsc2n1	-10	.
COc1cccc(CN(C)C[C@H]2OCc3cnnn3CCCC(=O)N([C@@H](C)CO)C[C@H]2C)c1	125*	0.62
O=C1CC(C2CCCO2)C(=O)N1c1cccc(C(F)(F)F)c1 (stereo not given)	5	5.8*
CCCCn1c(CCNC(=O)c2ccco2)nc2ccccc21	81*	.
COCCOC(=O)N1C(=O)[C@@]2(c3ccccc31)[C@H](c1ccc(O)cc1)N1[C@H](c3ccccc3)[C@H](c3ccccc3)OC(=O)[C@H]1[C@@H]2C(=O)N1CCc2cc(OC)c(OC)cc2C1	11	-0.078
C[C@@H]1CN([C@H](C)CO)C(=O)Cc2cc(NC(=O)Cc3cn(C)c4ccccc34)ccc2O[C@@H]1CN(C)Cc1ccc(C(=O)Nc2ccccc2N)cc1	86*	-0.23
COc1ccc2c(c1)SC1=NC(c3ccccc3)(C(F)(F)F)NC(=O)N12 (stereo not given)	-18	.
CC(C)COC(=O)C(C)Oc1ccc2c3c(c(=O)oc2c1)CCC3 (stereo not given)	122*	.
COc1ccc(S(=O)(=O)N(C)C[C@H]2Oc3c(NC(=O)c4nc5ccccc5s4)cccc3C(=O)N([C@@H](C)CO)C[C@H]2C)cc1	13	7.9*
Cc1ccc(S(=O)(=O)N(C)C[C@H]2OCCCC[C@@H](C)Oc3ccc(NS(=O)(=O)c4c(C)noc4C)cc3C(=O)N([C@H](C)CO)C[C@@H]2C)cc1	4	-0.33
O=C(CSCc1ccc(F)cc1)NC1CCCCC1	-9	.
O=C(COc1nsnc1N1CCOCC1)c1ccccc1	1	.
COc1ccc(N(C)C(=O)c2cc3c(=O)oc4ccccc4c3s2)cc1	-7	.
O=C1O[C@@H](c2ccccc2)[C@@H](c2ccccc2)N2[C@@H](c3ccc(OCCO)cc3)[C@]3(C(=O)Nc4ccc(C#CC5=CCCCC5)cc43)[C@@H](C(=O)O)[C@H]12	159*	-0.24
COc1ccc([Si](C)(C)[C@H]2[C@H](CCO)O[C@@]3(C(=O)N(Cc4cccc(NC(C)=O)c4)c4ccccc43)[C@@H]2C)cc1	?	0.29
CNC(=O)c1oc2ccc3c(c2c1C)C(=O)CC1(CCCCC1)O3	34	.
O=C(Cc1cccs1)N1CCN(c2ccccc2)CC1	-10	.
C/C(=C/CCC(CO)C1CCC2(C)C3CCC4C(C)(C)C(OC5OC(CO)C(O)C(O)C5O)CC(O)C45CC35CCC12C)COC1OC(CO)C(O)C(O)C1O (stereo not given)	-17	0.17
COC(=O)N(C)c1ccc(C(O)(C(F)(F)F)C(F)(F)F)cc1	-10	.
O=C(Nc1nc2ccccc2s1)C1CC1	-7	.
COc1ccc2oc(=Nc3ccc(C(=O)O)cc3)c(C(=O)NCc3ccccc3)cc2c1	-9	.
CC(=O)OC[C@H]1O[C@@H](Oc2cc(OC(C)=O)c3c(=O)cc(-c4ccc(OC(C)=O)cc4)oc3c2)[C@H](OC(C)=O)[C@@H](OC(C)=O)[C@@H]1OC(C)=O	246*	-0.013
COc1ccc([Si](C)(C)[C@@H]2[C@@H](CCO)O[C@]3(C(=O)N(Cc4ccc(N5CCC5=O)cc4)c4ccccc43)[C@H]2C)cc1	128*	0.026
O=C(Cn1ncc2c3ccccc3n(Cc3ccccc3)c2c1=O)N1CCOCC1	-12	.
C=CCN1C(=O)[C@@]2(O[C@@H](CCn3cc([C@H](O)c4ccccc4)nn3)[C@H]([Si](C)(C)c3ccc(OC)cc3)[C@H]2C)c2cc(N3CCOC3=O)ccc21	63	-0.098
CCN1CCCC1CNC(=O)c1ccc2c(c1)sc1nc(-c3ccc(C)cc3)cn12 (stereo not given)	-4	.
COc1ccc(NC(=O)N(C)C[C@@H]2Oc3ccc(NC(=O)NC(C)C)cc3CC(=O)N([C@@H](C)CO)C[C@@H]2C)cc1	-3	0.24
C=CCN(C(=O)C1CC=CCC1)c1ccccc1 (stereo not given)	-15	.
Cn1cccc1Cc1nnc(SCC(=O)Nc2ccccc2C(F)(F)F)n1-c1ccc(F)cc1	-4	.
